Reference: PubChem BioAssay (NCI)
Compounds without any hit were thinned out: in the full panel of roughly 83,000, 20% have a hit.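 Results are percent growth after 48 hours of single-concentration exposure. 100 means growth as in untreated cells, lower positive values show inhibition; negative values down to -100 show cell death.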 The source made the active and inactive calls. The calls were made as follows: active = growth percent below 10; inactive = the rest.

What follows are compounds tested on OVCAR-8 ovarian (assay: NCI-60 one-dose screen, 48 h (100 = growth as untreated, 0 = no growth, -100 = all killed)). Conditions: 10 µM unless noted.

| Compound | growth |
| --- | --- |
| Nc1ccc(F)c(Cl)c1F | 108% (inactive) |
| COc1ccc(Br)c2c1C(=O)CC2 | 106% (inactive) |
| Oc1cccnc1CN1CCCC1 | 94.7% (inactive) |
| CN=S(=O)(OCCCCCOS(=O)(=NC)c1ccc(C)cc1)c1ccc(C)cc1 (stereo unspecified) | 95% (inactive) |
| NC(CO)(CO)c1ccccc1 | 103% (inactive) |
| CC1CC2C3CCC4=CC(=O)CCC4(C)C3CCC2(C)C1(O)C(=O)CO (stereo unspecified) | 105% (inactive) |
| CC(c1ccccc1)N1C(=O)CSC1=S (stereo unspecified) | 34.2% (inactive) |
| CN1CCN(C(=S)S)CC1 | 109% (inactive) |
| O=c1cc(C(F)(F)F)[nH]c(=S)[nH]1 | 105% (inactive) |
| CCOP(=O)(NC(c1ccccc1)c1ccccc1)OCC | 98.1% (inactive) |
| CC(C)(C)[Si](C)(C)OCC1OC(n2cnc3c(N)ncnc32)CC1OS(C)(=O)=O (stereo unspecified) | 98.6% (inactive) |
| Nc1nc(Cl)cc(Cl)n1 | 112% (inactive) |
| C=C(C)COc1ccc(C(C)(C)C)cc1 | 95.4% (inactive) |
| Nc1ccc2c(c1)Cc1cc(N)c(N)cc1-2 | 96.7% (inactive) |
| Clc1ccc(C(SCc2ccccc2)SCc2ccccc2)cc1 | 95.5% (inactive) |
| O=[N+]([O-])c1ccc(-c2nc(N(CCO)CCO)c3ccccc3n2)o1 | 1.65% (active) |

| Compound | growth |
| --- | --- |
| CCNC(=O)OCCc1c2ccccc2nc2ccccc12 | 98% (inactive) |
| C=C(OC(C)=O)c1ccccc1 | 101% (inactive) |
| O=C(OCc1ccccc1)n1nnc2ccccc21 | 105% (inactive) |
| Cc1ccc2nc(N)nnc2c1 | 112% (inactive) |
| CC(=O)NC(CCC(=O)c1ccccc1)C(=O)O (stereo unspecified) | 101% (inactive) |
| CCOC(=O)/C(C#N)=C\c1c[nH]c2ccccc12 | 85% (inactive) |
| CCN(C(=O)Nc1ccccc1Cl)c1ccccc1 | 101% (inactive) |
| Nc1cc2ccccc2c(O)c1O | -69.9% (active) |
| COc1cc(C(=O)N2CCN(c3ccccc3)CC2)c2ccccc2n1 | 14.3% (inactive) |
| Cc1ccc(C)c(CCO)c1 | 98.8% (inactive) |
| NCCCN1CCCC1=O | 97.5% (inactive) |
| Cc1c(Cl)cccc1N=C=S | 95.6% (inactive) |
| O=[n+]1ccn([O-])c2ccccc21 | 121% (inactive) |
| Nc1ncnc2c1ncn2C1OC(CO)C2OC21 (stereo unspecified) | 98.7% (inactive) |
| Cc1ccc(S(N)(=O)=O)cc1Cl | 105% (inactive) |
| O=C1C=Cc2ccccc2/C1=C/c1[nH]c(=O)[nH]c1O | 45.4% (inactive) |

Each compound was assayed on OVCAR-5 ovarian in the same assay as above. Conditions: 10 µM unless noted.

| Compound | growth |
| --- | --- |
| Nc1ccc(F)c(Cl)c1F | 98.8% (inactive) |
| COc1ccc(Br)c2c1C(=O)CC2 | 97.8% (inactive) |
| Oc1cccnc1CN1CCCC1 | 97.9% (inactive) |
| CC(C)(CC(=O)O)CC(=O)O | 99.5% (inactive) |
| CN=S(=O)(OCCCCCOS(=O)(=NC)c1ccc(C)cc1)c1ccc(C)cc1 (stereo unspecified) | 106% (inactive) |
| NC(CO)(CO)c1ccccc1 | 101% (inactive) |
| CC1CC2C3CCC4=CC(=O)CCC4(C)C3CCC2(C)C1(O)C(=O)CO (stereo unspecified) | 104% (inactive) |
| CC(c1ccccc1)N1C(=O)CSC1=S (stereo unspecified) | 91.2% (inactive) |
| CN1CCN(C(=S)S)CC1 | 106% (inactive) |
| Nc1ncnc(Nc2ccccc2)n1 | 105% (inactive) |
| O=c1cc(C(F)(F)F)[nH]c(=S)[nH]1 | 102% (inactive) |
| CCOP(=O)(NC(c1ccccc1)c1ccccc1)OCC | 108% (inactive) |
| Nc1nc(Cl)cc(Cl)n1 | 103% (inactive) |
| C=C(C)COc1ccc(C(C)(C)C)cc1 | 106% (inactive) |
| Nc1ccc2c(c1)Cc1cc(N)c(N)cc1-2 | 107% (inactive) |
| Clc1ccc(C(SCc2ccccc2)SCc2ccccc2)cc1 | 93.3% (inactive) |
| O=[N+]([O-])c1ccc(-c2nc(N(CCO)CCO)c3ccccc3n2)o1 | -5.6% (active) |

| Compound | growth |
| --- | --- |
| CCNC(=O)OCCc1c2ccccc2nc2ccccc12 | 111% (inactive) |
| C=C(OC(C)=O)c1ccccc1 | 106% (inactive) |
| Cc1ccc2nc(N)nnc2c1 | 102% (inactive) |
| CC(=O)NC(CCC(=O)c1ccccc1)C(=O)O (stereo unspecified) | 98.3% (inactive) |
| CCOC(=O)/C(C#N)=C\c1c[nH]c2ccccc12 | 111% (inactive) |
| CCN(C(=O)Nc1ccccc1Cl)c1ccccc1 | 97.1% (inactive) |
| Nc1cc2ccccc2c(O)c1O | 76.1% (inactive) |
| NC(CSSCC(N)C(=O)O)C(=O)O (stereo unspecified) | -5.59% (active) |
| COc1cc(C(=O)N2CCN(c3ccccc3)CC2)c2ccccc2n1 | 39.4% (inactive) |
| Cc1ccc(C)c(CCO)c1 | 97% (inactive) |
| S=c1nc2[nH]c3ccccc3c2n[nH]1 | 93.6% (inactive) |
| NCCCN1CCCC1=O | 110% (inactive) |
| Cc1c(Cl)cccc1N=C=S | 93.1% (inactive) |
| O=[n+]1ccn([O-])c2ccccc21 | 93.1% (inactive) |
| CCOc1ccc2c(c1)c(C)cc(C)[n+]2CC | 98.5% (inactive) |
| Cc1ccc(S(N)(=O)=O)cc1Cl | 103% (inactive) |
| O=C1C=Cc2ccccc2/C1=C/c1[nH]c(=O)[nH]c1O | 86.7% (inactive) |
